# Laboratory results reported in PubChem BioAssay (NCATS).
# Records with an inconclusive call do not appear. Values without a mark were called inactive. Calls come from the whole dose curve.
# Experiment: A High-Content qHTS Against Drug Library for the Identification of Small Molecules that Inhibit DYT1 Early Onset Primary Dystonia-Associated Cell Pathology (AID 1645839)
# Settings: HEK293 Flp-In EGFP-delE TorsinA, punctate imaging, 48 h; series mostly up to 46.1 µM; % pathology change, negative = correction: at the top concentration
# Source text: Nicole Calakos M.D., Ph.D.
# Duke University School of Medicine, Durham, NC
# In DYT1 dystonia due to delGAG in the TOR1A gene, there is a robust and widely replicated finding of TorsinA protein mislocalization caused when the mutant protein is in excess of the wildtype protein (1-7). Stable HEK293 cell lines were created that replicate this phenomenon. Inducible expression of an EGFP-hu delE TorsinA encoding cDNA causes pronounced punctate cellular distribution. […] This phenotypic difference in EGFP-huTorsinA fusion protein distribution serves as an indicator of cell pathology. […] RNAi screen results with the assay were validated in DYT1 patient cell phenotypes, intersected with a known dystonia gene, and led to discovery of new human genetic dystonia associations.
# The bioassay described herein is a high-content image screen with two readouts. The "%pathology" readout is the primary qHTS data channel, while the "cellcount" is the counterscreen qHTS channel. Desired active compounds are those that show inhibition in %pathology channel but no activity or minimal toxicity in cellcount readout.
# 1. Kustedjo, K., Bracey, M.H., and Cravatt, B.F. (2000). […] J. Biol. Chem. 275, 27933 - 27939.
# 2. Bragg, D.C., Kaufman, C.A., Kock, N., and Breakefield, X.O. (2004). Inhibition of N-linked glycosylation prevents inclusion formation by the dystonia-related mutant form of torsinA. Mol. Cell. Neurosci. 27, 417 - 426.
# 3. Gonzalez-Alegre, P., and Paulson, H.L. (2004). Aberrant Cellular Behavior of Mutant TorsinA Implicates Nuclear Envelope Dysfunction in DYT1 Dystonia. J. Neurosci. 24, 2593 - 2601.
# 4. Goodchild, R.E., and Dauer, W.T. (2004). Mislocalization to the nuclear envelope: an effect of the dystonia-causing torsinA mutation. Proc. Natl. Acad. Sci. U. S. A. 101, 847 - 852.
# 5. Kock, N., Allchorne, A.J., Sena-Esteves, M., Woolf, C.J., and Breakefield, X.O. (2006). RNAi blocks DYT1 mutant torsinA inclusions in neurons. Neurosci. Lett. 395, 201 - 205.
# 6. Hewett, J.W., Nery, F.C., Niland, B., Ge, P., Tan, P., Hadwiger, P., Tannous, B.A., Sah, D.W.Y., and Breakefield, X.O. (2008). siRNA knock-down of mutant torsinA restores processing through secretory pathway in DYT1 dystonia cells. Hum. Mol. Genet. 17, 1436 - 1445.
# 7. Calakos, N., Patel, V.D., Gottron, M., Wang, G., Tran-Viet, K.N., Brewington, D., Beyer, J.L., Steffens, D.C., Krishnan, R.R., and Zuchner, S. (2010). Functional evidence implicating a novel TOR1A mutation in idiopathic, late-onset focal dystonia. J. Med. Genet. 47, 646 - 650.
# 8. Rittiner* JE, Caffall* ZF, Hernandez-Martinez R, Sanderson SM, Pearson JL, Tsukayama KK, Liu AY, Xiao C, Tracy S, Shipman MK, Hickey P, Johnson J, Scott B, Stacy M, Saunders-Pullman R, Bressman S, Simonyan K, Sharma N, Ozelius LJ, Cirulli ET, Calakos N. Functional Genomic Analyses of Mendelian and Sporadic Disease Identify Impaired eIF2alpha Signaling as a Generalizable Mechanism for Dystonia. Neuron. 2016 Dec 21;92(6):1238-1251. doi: 10.1016/j.neuron.2016.11.012. Epub 2016 Dec 8. PMID: 27939583; PMCID: PMC5320521.
# High-content, High-throughput Drug Screening Assay
# The TorsinA mislocalization assay was modified from the previously published assay to accommodate compound testing in 1536 well format.1 Briefly, Flp-In T-REx 293 cells from Invitrogen in which a single copy of a cDNA is recombined into a specific genomic locus was used to create tetracycline-inducible expression of cDNA encoding either EGFP-hTOR1A (WT) or EGFP-delE hTOR1A (DYT1). WT and DYT1 cells were diluted to a concentration of 2 x 10^5 cells/mL in reduced serum media (DMEM High Glucose containing 1% tetracycline-tested FBS, 2 mM L-Glutamine, and 1% Penicillin/Streptomycin). 4 µl of WT cells and 4 µl of DTY1 cells were added to column 1 and columns 2-48, respectively, of a poly-D-lysine-coated, low base, black, clear bottom 1536 well plate (Corning, Corning, NY) using the BioRAPTR FRD Microfluidic Workstation (Beckman Coulter, Indianapolis, IN). The final cell number was 800 cells/well. […]
row,Compound,"% pathology change, negative = correction"
1,CCN(CC)CCNC(=O)c1cc(S(C)(=O)=O)ccc1OC,6.09%
2,Cc1ccc(=O)n(-c2ccccc2)c1,1.87%
3,C[C@]12CCC(=O)C=C1CC[C@@H]1[C@@H]2CC[C@@]2(C)[C@H]1CC[C@]2(O)C(=O)CO,10.3%
4,C[N+](C)(C)CCOC(N)=O,2.21%
5,NC(=O)c1cn(Cc2c(F)cccc2F)nn1,0.896%
6,CCn1cc(C(=O)O)c(=O)c2cc3c(cc21)OCO3,8.54% [at 19.1 µM]
7,CC(N=C(NC#N)Nc1ccncc1)C(C)(C)C (stereo not given),-7.36%
8,CN(C)CC[C@@H](c1ccc(Br)cc1)c1ccccn1,4.88%
9,FC(F)(F)c1ccccc1-n1ccnc1,14.1%
10,CCCN(CCC)CCc1cccc2c1CC(=O)N2,-1.45%
11,CCN(CC)CCNC(=O)c1ccc(NC(C)=O)cc1,-0.659%
12,CN=C(NC#N)NCCSCc1nc[nH]c1C,10.5%
13,Cc1ccc(/C(=C\CN2CCCC2)c2ccccn2)cc1,-24%
14,C[C@@H](O)[C@H]1C(=O)N2C(C(=O)O)=C(SCCN=CN)C[C@H]12,14.9%
15,Cc1cccc(C)c1NC(=O)C(C)N (stereo not given),1.13%
16,NC1=NCC2c3ccccc3Cc3ccccc3N12 (stereo not given),-17.7%
17,CC(C)(Oc1ccc(CCNC(=O)c2ccc(Cl)cc2)cc1)C(=O)O,-20.6%
18,NC(N)=NC(=O)Cc1c(Cl)cccc1Cl,3.34%
19,O=C(O)CN(CCOCCOCCN(CC(=O)O)CC(=O)O)CC(=O)O,13.7% [at 0.369 µM]
20,Cc1nnc(SCC2=C(C(=O)O)N3C(=O)[C@@H](NC(=O)Cn4cnnn4)[C@H]3SC2)s1,14.5%

row,Compound,"% pathology change, negative = correction"
1,C[N+](C)(C)CCOC(=O)CCC(=O)OCC[N+](C)(C)C,-7.39%
2,C[C@]12C=CC(=O)C=C1CC[C@H]1[C@@H]3C[C@@H](O)[C@](O)(C(=O)CO)[C@@]3(C)C[C@H](O)[C@@]12F,15.9%
3,NC(N)=N/N=C/c1c(Cl)cccc1Cl,-19.3%
4,CC(C)(C)NCC(O)c1cc(O)cc(O)c1 (stereo not given),-8.08%
5,Cc1scc2c1N(C(=O)CN1CCN(C)CC1)c1ccccc1NC2=O,15.9%
6,CC1=C(C)C(=O)C(CCCCC#CCCCC#CCO)=C(C)C1=O,-16.9%
7,N[C@@H](COP(=O)(O)O)C(=O)O,2.82% [at 19.1 µM]
8,NC(=O)N1c2ccccc2C=Cc2ccccc21,-8.84%
9,COc1ccc(CCN(C)CCCC(C#N)(c2cc(OC)c(OC)c(OC)c2)C(C)C)cc1OC (stereo not given),7.45%
10,NC/C=C/C(=O)O,-10.3%
11,CC(=O)OC(C)C[N+](C)(C)C (stereo not given),6.27%
12,CNC1(C)C2CCC(C2)C1(C)C (stereo not given),-1.42%
13,COc1ccc([C@@H]2Sc3ccccc3N(CCN(C)C)C(=O)[C@@H]2OC(C)=O)cc1,-10.6%
14,CN(C)CCOC(=O)COc1ccc(Cl)cc1,-0.124%
15,CC(=O)OCC1=C(C(=O)O)N2C(=O)[C@@H](NC(=O)Cc3cccs3)[C@H]2SC1,8.11%
16,C[C@]12CCC(=O)C=C1CC[C@@H]1[C@@H]2C(=O)C[C@@]2(C)[C@H]1CC[C@]2(O)C(=O)CO,11.4%
17,CN(C(=O)CCCOc1ccc2[nH]c(=O)ccc2c1)C1CCCCC1,8.48%
18,CC(C)[N+](C)(CCOC(=O)C1c2ccccc2Oc2ccccc21)C(C)C,3.8%
19,CCO/C([O-])=N/c1c[n+](N2CCOCC2)no1,15%
20,O=C(CCNNC(=O)c1ccncc1)NCc1ccccc1,0.406%
